Measurements: PubChem BioAssay (Tox21)
Inconclusive results are not listed. Entries that show only a call come without a potency. Where a structure was tested more than once in an assay, its records may differ in their call. Active and inactive are the calls of the source. Unless noted, the call rests on the fitted dose curve.

Columns and labels:
[1] = qHTS assay to identify small molecule agonists of the sonic hedgehog signaling (Shh) pathway (AID 1259368);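 further: NIH/3T3-derived 3T3Gli1-Luc cells carrying a stable Gli1-driven firefly luciferase reporter; series mostly up to about 92 µM; nearly all actives have a fitted effect of over 15% in size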
Outline: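 Following a 24 hr incubation with DMSO-dissolved compounds at 37 C, 5% CO2, Gli1-Luc NIH/3T3-derived cells received luciferase reagent for 30 min at room temperature prior to luminescence measurement.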

[2] = qHTS assay to identify small molecule antagonists of the sonic hedgehog signaling (Shh) pathway (AID 1259369); further: nearly all actives have a fitted effect of over 45% in size; further: potency means the concentration at half of the fitted maximal effect
Outline: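 Read-out is luminescence from a firefly luciferase gene controlled by the Gli1 response element, in 3T3Gli1-Luc cells pre-incubated 4hr then exposed to compounds and conditioned medium for 24hr.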

[3] = qHTS assay to identify small molecule agonists of the androgen receptor (AR) signaling pathway in the presence of an antagonist - cell viability counter screen (AID 1259379; active means well fitted curve in the direction sought with a large enough effect in the repeat runs; an effect the other way counts as inactive or inconclusive; further: nearly all actives have a fitted effect of over 25% in size; further: potency means the concentration at half of the fitted maximal effect)
Outline: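 Each compound was tested at 15 concentrations on MDA-kb2 cells in the presence of 3.0uM nilutamide. Viability was measured by CellTiter-Fluor fluorescence after a 16 hr incubation at 37C in a CO2-free atmosphere.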

[4] = qHTS assay to identify small molecule agonists of the estrogen receptor beta (ER-beta) signaling pathway - cell viability counter screen (AID 1259380; active means well fitted curve in the direction sought with a large enough effect in the repeat runs; an effect the other way counts as inactive or inconclusive; further: nearly all actives have a fitted effect of over 30% in size; further: potency means the concentration at half of the fitted maximal effect)
Outline: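 Compounds dissolved in DMSO were pin-transferred onto ER-beta-UAS-bla HEK293T cells that had settled 6 hr, and exposure ran 16 hr at 37C. Following the reporter read, CellTiter-Glo luminescence after 30 min at room temperature indicated cytotoxicity.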

[5] = qHTS assay to identify small molecule antagonists of the estrogen receptor beta (ER-beta) signaling pathway - cell viability counter screen (AID 1259382; active means well fitted curve in the direction sought with a large enough effect in the repeat runs; an effect the other way counts as inactive or inconclusive;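 further: HEK293T cells carrying ER-beta-UAS-bla reporter stimulated with estradiol; series mostly up to about 92 µM; nearly all actives have a fitted effect of over 55% in size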)
Outline: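 CellTiter-Glo ATP luminescence measured after the LiveBLAzer read in the same wells; ER-beta-UAS-bla HEK293T cells, 16 hr compound treatment with 1nM 17-beta-estradiol agonist at 37C, 5% CO2.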

[6] = target: Estrogen receptor (Homo sapiens) (UniProt P03372); experiment: qHTS assay to identify small molecule agonists of the estrogen receptor alpha (ER-alpha) signaling pathway in the presence of an antagonist (AID 1259383); further: top concentration of the series differs between compounds; nearly all actives have a fitted effect of over 15% in size
Sequence of Estrogen receptor (Homo sapiens) (P03372 whole entry, looked up): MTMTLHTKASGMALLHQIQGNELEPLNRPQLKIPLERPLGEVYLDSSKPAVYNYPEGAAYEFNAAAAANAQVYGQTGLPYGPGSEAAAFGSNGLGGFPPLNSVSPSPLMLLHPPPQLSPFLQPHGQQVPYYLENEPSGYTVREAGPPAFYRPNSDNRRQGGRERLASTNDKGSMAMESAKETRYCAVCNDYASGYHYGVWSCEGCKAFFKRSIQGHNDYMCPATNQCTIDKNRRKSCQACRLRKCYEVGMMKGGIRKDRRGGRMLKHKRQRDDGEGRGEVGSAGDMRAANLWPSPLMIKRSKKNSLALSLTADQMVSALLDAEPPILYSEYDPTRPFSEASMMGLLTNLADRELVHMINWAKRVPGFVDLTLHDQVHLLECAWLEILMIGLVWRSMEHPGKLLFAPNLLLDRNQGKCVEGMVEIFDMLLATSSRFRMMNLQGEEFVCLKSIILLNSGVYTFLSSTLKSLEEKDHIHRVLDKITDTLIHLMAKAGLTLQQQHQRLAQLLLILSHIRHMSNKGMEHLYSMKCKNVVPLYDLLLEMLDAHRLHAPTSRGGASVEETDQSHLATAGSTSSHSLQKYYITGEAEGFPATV
Outline: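 Luminescent ERE-luciferase reporter, VM7Luc4E2 cells (endogenous ER-alpha); 10.0nM ICI-182,780 final; 15-point compound titration; 22hr at 37C; ONE-Glo, 30min RT.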

[7] = qHTS assay to identify small molecule agonists or antagonists of the thyroid stimulating hormone receptor (TSHR) signaling pathway - wild type cell line counter screen (AID 1259384)
Outline: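 Counter screen in untransfected Hek293: compounds (15-point titration, triplicate) plus phosphodiesterase inhibitor Ro20-1724 added after 18 h plating; 30 min RT. Intracellular cAMP via competitive d2/cryptate immunoassay, 1 h incubation.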

[8] = target: Estrogen receptor beta (Homo sapiens) (UniProt Q92731); experiment: qHTS assay to identify small molecule agonists of the estrogen receptor beta (ER-beta) signaling pathway (AID 1259377; active means well fitted activation curve with a large enough effect in the signal ratio in the repeat runs, not every such curve was filed as active; the % refers to the signal ratio)
Sequence of Estrogen receptor beta (Homo sapiens) (Q92731 whole entry, looked up): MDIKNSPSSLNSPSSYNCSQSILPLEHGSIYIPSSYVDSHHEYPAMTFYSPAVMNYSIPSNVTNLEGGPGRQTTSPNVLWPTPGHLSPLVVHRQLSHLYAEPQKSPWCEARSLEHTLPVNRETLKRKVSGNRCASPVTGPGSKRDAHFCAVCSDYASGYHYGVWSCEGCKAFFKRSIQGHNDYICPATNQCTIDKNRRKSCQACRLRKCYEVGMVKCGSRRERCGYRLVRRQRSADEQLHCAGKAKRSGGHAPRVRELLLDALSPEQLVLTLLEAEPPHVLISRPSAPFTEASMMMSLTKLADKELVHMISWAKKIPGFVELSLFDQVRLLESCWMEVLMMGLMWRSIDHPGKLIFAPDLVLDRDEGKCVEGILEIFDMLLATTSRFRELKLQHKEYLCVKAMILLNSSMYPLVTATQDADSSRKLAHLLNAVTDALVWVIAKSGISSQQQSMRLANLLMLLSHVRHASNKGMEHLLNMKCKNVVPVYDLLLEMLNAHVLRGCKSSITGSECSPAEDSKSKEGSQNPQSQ
Outline: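 Beta-lactamase reporter readout: fluorescence of LiveBLAzer B/G FRET substrate after 2 h at room temperature, following 16 h compound treatment of ER-beta-UAS-bla HEK293T cells at 37C in 2% charcoal-stripped FBS medium.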

[9] = target: Estrogen receptor beta (Homo sapiens) (UniProt Q92731); experiment: qHTS assay to identify small molecule antagonists of the estrogen receptor beta (ER-beta) signaling pathway (AID 1259378; active means well fitted inhibition curve with a large enough effect in the signal ratio in the repeat runs, not every such curve was filed as active; the % refers to the signal ratio)
Outline: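 Antagonist mode: compounds added to beta-lactamase reporter HEK293T ER-beta-UAS cells stimulated with E2 (1nM final), 16 hr at 37C. LiveBLAzer B/G FRET substrate, 2 hours room temperature, fluorescence read-out.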

[10] = target: Androgen receptor (Homo sapiens) (UniProt P10275); experiment: qHTS assay to identify small molecule agonists of the androgen receptor (AR) signaling pathway in the presence of an antagonist (AID 1259381); further: nearly all actives have a fitted effect of over 15% in size
Sequence of Androgen receptor (Homo sapiens) (P10275 whole entry, looked up): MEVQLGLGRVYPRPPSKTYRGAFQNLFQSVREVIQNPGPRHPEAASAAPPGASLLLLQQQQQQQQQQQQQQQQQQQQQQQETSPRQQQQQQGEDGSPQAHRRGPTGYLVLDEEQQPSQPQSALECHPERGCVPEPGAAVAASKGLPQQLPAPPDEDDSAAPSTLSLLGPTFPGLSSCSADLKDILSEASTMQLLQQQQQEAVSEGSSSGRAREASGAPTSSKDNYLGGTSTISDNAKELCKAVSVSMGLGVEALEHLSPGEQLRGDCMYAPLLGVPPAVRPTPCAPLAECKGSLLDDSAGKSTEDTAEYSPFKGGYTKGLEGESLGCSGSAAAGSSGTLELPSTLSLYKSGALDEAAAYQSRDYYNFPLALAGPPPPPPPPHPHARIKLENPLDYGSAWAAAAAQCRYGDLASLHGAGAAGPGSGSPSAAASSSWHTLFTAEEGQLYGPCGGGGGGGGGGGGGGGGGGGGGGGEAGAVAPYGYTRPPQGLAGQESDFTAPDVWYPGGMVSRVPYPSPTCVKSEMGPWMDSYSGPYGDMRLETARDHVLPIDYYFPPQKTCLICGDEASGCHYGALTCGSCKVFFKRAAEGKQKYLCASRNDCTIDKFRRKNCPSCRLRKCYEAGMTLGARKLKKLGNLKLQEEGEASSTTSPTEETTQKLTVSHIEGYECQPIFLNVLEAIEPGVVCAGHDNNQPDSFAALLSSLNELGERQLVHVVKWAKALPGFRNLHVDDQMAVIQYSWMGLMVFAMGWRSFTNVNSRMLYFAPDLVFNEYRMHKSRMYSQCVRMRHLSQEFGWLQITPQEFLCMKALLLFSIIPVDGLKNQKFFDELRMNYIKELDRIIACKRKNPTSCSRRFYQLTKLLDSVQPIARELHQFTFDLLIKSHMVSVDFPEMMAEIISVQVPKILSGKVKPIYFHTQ
Outline: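 Plated MDA-kb2 cells (3,000/well) were pre-incubated 5hr, given nilutamide (3.0uM final) or buffer, then dosed with compounds in DMSO at 15 concentrations. Luciferase activity was quantified by luminescence after 16hr at 37C.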

SMILES | Potency [1] | Potency [2] | Potency [3] | Potency [4] | Potency [5] | Potency [6] | outcome [7] | Potency [8] | Potency [9] | Potency [10]
BrCCCCBr | inactive | inactive | inactive | inactive | inactive | inactive | inactive |  |  | 
COc1nn(C(=O)NS(=O)(=O)c2ccccc2OC(F)(F)F)c(=O)n1C | inactive |  | inactive | inactive | inactive |  | inactive | inactive | inactive | 
O=C=Nc1ccc(Cl)cc1 | inactive |  | inactive | 2.43 µM (active) |  | inactive |  | inactive | inactive | 
CN(N=O)c1ccc([N+](=O)[O-])cc1 | inactive | inactive |  | inactive | inactive | inactive |  |  |  | 
NNC(=O)c1cccnc1 | inactive | inactive | inactive | inactive | inactive | inactive | inactive |  |  | 
II | inactive | inactive | inactive |  |  | inactive |  |  |  | inactive
CC1(C)CCC(Cc2ccc(Cl)cc2)C1(O)Cn1cncn1 (configuration not stated) | inactive | 27.3 µM (active) |  |  |  | inactive | inactive |  |  | 
CC(C)O.CC(C)O.OCCN(CCO)CCO.OCCN(CCO)CCO.[Ti] | inactive | inactive | inactive | inactive | inactive |  | inactive |  |  | 
CCCC(=O)Cl | inactive | inactive | inactive | inactive | inactive | inactive | inactive |  |  | 
O=C(OC1CCCCC1)c1ccccc1C(=O)OC1CCCCC1 | inactive | 51.2 µM (active) | inactive |  |  | inactive | inactive |  |  | 
Brc1ccc(Oc2ccccc2)cc1 | inactive | 31.4 µM (active) and inactive | inactive |  | inactive | inactive | inactive |  |  | 
C=CC(=O)OCCCCO | inactive |  | inactive | inactive | inactive | inactive |  | inactive | inactive | 
O=C(CBr)c1ccccc1 | inactive | 34.6 µM (active) | inactive | inactive | inactive | inactive | inactive |  |  | 
COP(=O)(OC)O/C(=C/Cl)c1cc(Cl)c(Cl)cc1Cl | inactive | 57.5 µM (active) |  |  | inactive | inactive |  |  |  | inactive
O=C1C(Cl)C(CCl)CN1c1cccc(C(F)(F)F)c1 (configuration not stated) | inactive |  | inactive |  | inactive |  | inactive | inactive | inactive | inactive
C=CCCl | inactive | inactive | inactive | inactive | inactive | inactive | inactive |  |  | 
CNC(C)Cc1ccccc1OC (configuration not stated) | inactive | inactive | inactive | inactive | inactive | inactive | inactive |  |  | 
N#CCc1ccccc1 | inactive |  | inactive | inactive | inactive | inactive | inactive | inactive | inactive | 
C/C=C/C=O | inactive | inactive | inactive |  | inactive |  |  |  |  | 
N#Cc1ccc(Cl)cc1 | inactive | inactive | inactive | inactive | inactive | inactive | inactive |  |  | 
COP(=S)(Oc1cc(Cl)c(Br)cc1Cl)c1ccccc1 (configuration not stated) | inactive | inactive | inactive |  | inactive | inactive | inactive |  |  | inactive
N#Cc1cc(I)c(O)c(I)c1 | inactive | 24.3 µM (active) |  | inactive | inactive |  | inactive |  |  | inactive
CC(C)=CCOc1c2occc2cc2ccc(=O)oc12 | inactive |  | inactive | inactive | inactive | inactive |  | inactive | inactive | inactive
Nc1ccc(N=Nc2ccc(-c3ccc(N=Nc4c(S(=O)(=O)O)cc5cc(S(=O)(=O)O)c(N=Nc6ccccc6)c(O)c5c4N)cc3)cc2)c(N)c1 | inactive |  | 17.6 µM (active) |  | inactive | inactive |  | inactive |  | 
CN1C(=O)C(O)N=C(c2ccccc2)c2cc(Cl)ccc21 (configuration not stated) | inactive |  | inactive | inactive | inactive | inactive |  | inactive |  | 
C/C(=C\c1ccccc1)[N+](=O)[O-] | inactive |  | 24.3 µM (active) |  | inactive | inactive | inactive |  |  | inactive
O=S(=O)(Cl)c1ccccc1 | inactive |  | inactive | inactive | inactive |  | inactive |  |  | 
